The results in this text go back to PubChem BioAssay (NCI).

Assay in all cases: NCI-60 one-dose screen, 48 h (100 = growth as untreated, 0 = no growth, -100 = all killed)
Experiment [1] concerns NCI-H23 lung.
In experiment [2] the test system is NCI-H226 lung.
Experiment [3] deals with NCI-H322M lung. Particulars: 10 µM unless noted.
For experiment [4], the system named is HOP-62 NSCLC.
The test system of experiment [5] is NCI-H460 lung.
The test system of experiment [6] is HOP-92 NSCLC.
In experiment [7] the test system is NCI-H522 lung.
For experiment [8], the system named is A549/ATCC NSCLC.
Experiment [9] relates to 786-0 renal.
Experiment [10] has as its system COLO 205 colon.

Structures are written as SMILES. “And” between values parts separate entries of the source, which are not always exact repeats. Equal values may be shown once. This is part of a sample that, as a whole, favours compounds with a hit. Of some 83,000 tested, about 20% had one in any assay.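 Growth was measured after 48 h exposure to one concentration of compound in 96-well plates. Values under 10 count as active.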 The source made the active and inactive calls.

`CC(=O)N1N=C(c2ccc(Nc3nc(Nc4ccc(F)cc4)nc(Nc4ccc(Cl)cc4)n3)cc2)CC1c1ccc(N(C)C)cc1` (stereo not drawn): the growth in experiment [1] (10 µM unless noted) was 52.2% (inactive); in experiment [2] (10 µM unless noted) it was 42.3% (inactive); in experiment [3] it was 79.6% (inactive); in experiment [4] (10 µM unless noted), 109% (inactive) and 58.6% (inactive); in experiment [5] (10 µM unless noted), 44.9% (inactive); in [6] (10 µM unless noted) it was 22.5% (inactive). The growth was 47.8% (inactive) in experiment [7] (10 µM unless noted); 30.3% (inactive) in [8] (10 µM unless noted); 113% (inactive) and 44.1% (inactive) in experiment [9] (10 µM unless noted); 51.2% (inactive) in experiment [10] (10 µM unless noted).

On to `CCN(Cc1ccccc1)c1ccc(/C=C2\COc3ccccc3C2=O)cc1`, for which the growth in experiment [1] (10 µM) was 97.2% (inactive); in experiment [1] (100 µM) it was 37.1% (inactive); in [2] (10 µM) it was 95.4% (inactive); in experiment [2] (100 µM), 50.9% (inactive); in experiment [3] it was 75.9% [100 µM] (inactive); in [4] (10 µM) it was 89.6% (inactive). Besides, the growth was 56.8% (inactive) in experiment [4] (100 µM); 100% (inactive) in experiment [5] (10 µM); 45.8% (inactive) in experiment [5] (100 µM); 85.9% (inactive) in experiment [6] (10 µM); 23% (inactive) in [6] (100 µM); 88.5% (inactive) in experiment [7] (10 µM). For the same compound, the growth in experiment [7] (100 µM) was 2.07% (active); in experiment [8] (10 µM), 99.4% (inactive); in experiment [8] (100 µM), 47% (inactive); in experiment [9] (10 µM) it was 86.9% (inactive); in experiment [9] (100 µM) it was 54.5% (inactive); in experiment [10] (10 µM), 106% (inactive). In [10] (100 µM), the growth was 38.9% (inactive).

With `Cc1cccc(Cc2cnc(NC(=O)CCCOc3ccc(Cl)cc3)s2)c1`, the growth is 54% (inactive) in experiment [1] (10 µM unless noted); 53.8% (inactive) in experiment [2] (10 µM unless noted); 44.7% (inactive) in experiment [3]; 28.7% (inactive) in [4] (10 µM unless noted); 9.65% (active) in [5] (10 µM unless noted); 52.2% (inactive) in [6] (10 µM unless noted). Also, the growth in experiment [7] (10 µM unless noted) was 42.5% (inactive); in experiment [8] (10 µM unless noted), 10.7% (inactive); in experiment [9] (10 µM unless noted), 11% (inactive); in experiment [10] (10 µM unless noted), 15.2% (inactive).

`Cc1ccc(C(=O)N(CCCN)[C@@H](c2nc3cc(Cl)ccc3c(=O)n2Cc2ccccc2)C(C)C)cc1`: the growth in experiment [1] (10 µM unless noted) is 8.15% (active); in experiment [2] (10 µM unless noted), 22.6% (inactive); in experiment [3] it was -9.48% (active); in [4] (10 µM unless noted), -28% (active); in experiment [5] (10 µM unless noted), -72.4% (active); in experiment [6] (10 µM unless noted), -16.3% (active). For the same compound, the growth in [7] (10 µM unless noted) was -45.9% (active); in experiment [8] (10 µM unless noted), -40% (active); in experiment [9] (10 µM unless noted) it was -13.7% (active); in experiment [10] (10 µM unless noted), -72.3% (active).

`Nc1ccc(S(=O)(=O)c2ccc(N)cc2)cc1`: the growth is 99.8% (inactive) and 99.3% (inactive) in [1] (10 µM unless noted); 92.2% (inactive) and 103% (inactive) in experiment [2] (10 µM unless noted); 96.7% (inactive) and 81.5% (inactive) in experiment [3]; 107% (inactive) in [4] (10 µM unless noted); 109% (inactive) and 102% (inactive) in experiment [5] (10 µM unless noted); 70.4% (inactive) and 87% (inactive) in experiment [6] (10 µM unless noted). Moreover, the growth is 110% (inactive) and 94.6% (inactive) in experiment [7] (10 µM unless noted); 98.5% (inactive) in [8] (10 µM unless noted); 103% (inactive) and 112% (inactive) in experiment [9] (10 µM unless noted); 115% (inactive) and 95.2% (inactive) in experiment [10] (10 µM unless noted).

In the case of `CN(C)c1ccc2nc3ccc(=O)cc-3sc2c1`, the growth in experiment [1] (10 µM unless noted) is 11.1% (inactive) and 22% (inactive); in experiment [2] (10 µM unless noted), 71.8% (inactive); in experiment [3] it was 49.7% (inactive) and 70% (inactive); in [4] (10 µM unless noted), 35.5% (inactive) and 60.7% (inactive); in experiment [5] (10 µM unless noted), 19% (inactive) and 34.1% (inactive); in [6] (10 µM unless noted) it was 49% (inactive) and 61% (inactive). The growth was -10.8% (active) and 41.5% (inactive) in experiment [7] (10 µM unless noted); 1.33% (active) and 35.9% (inactive) in [8] (10 µM unless noted); 57.1% (inactive) and 43.7% (inactive) in experiment [9] (10 µM unless noted); -10.2% (active) and 5.66% (active) in [10] (10 µM unless noted).

As to `CC(=O)/C=C/c1ccc(OCc2ccc(C(C)(C)C)cc2)cc1`, the growth in experiment [1] (10 µM) is 52.5% (inactive); in experiment [1] (100 µM), 31.7% (inactive); in experiment [2] (10 µM), 77.5% (inactive); in [2] (100 µM), 38.3% (inactive); in [3] it was 19.4% [100 µM] (inactive); in experiment [4] (10 µM) it was 88% (inactive). The growth in experiment [4] (100 µM) was 26.8% (inactive); in [5] (10 µM), 84.4% (inactive); in [5] (100 µM) it was 24.6% (inactive); in experiment [6] (10 µM), 89.5% (inactive); in experiment [6] (100 µM), -14.7% (active); in [7] (10 µM) it was 76.1% (inactive). In addition, the growth in [7] (100 µM) is -8.78% (active); in [8] (10 µM), 80.3% (inactive); in [8] (100 µM), 41.8% (inactive); in experiment [9] (10 µM) it was 91.9% (inactive); in experiment [9] (100 µM) it was 20.7% (inactive); in experiment [10] (10 µM), 78.6% (inactive). Moreover, in [10] (100 µM), the growth was -65.6% (active).

As for `C=C(C)[C@@H]1CC[C@]2(C)[C@H](CC(=O)N[C@H]3[C@@H]4C[C@](C)(C(=O)OC)CC[C@]4(C)CC[C@]32C)[C@@]1(C)CCC#N`, the growth in experiment [1] (10 µM unless noted) was 92.7% (inactive); in [2] (10 µM unless noted) it was 78.1% (inactive); in [3], 103% (inactive); in experiment [4] (10 µM unless noted), 110% (inactive); in experiment [5] (10 µM unless noted), 96.8% (inactive); in experiment [6] (10 µM unless noted), 69.3% (inactive). For the same compound, the growth is 71.3% (inactive) in [7] (10 µM unless noted), 94.2% (inactive) in [8] (10 µM unless noted), 107% (inactive) in experiment [9] (10 µM unless noted) and 86.9% (inactive) in [10] (10 µM unless noted).

On to `CC[C@H](C)[C@H](NC(=O)[C@@H](N)CCC(N)=O)C(=O)N[C@@H](Cc1ccc(O)cc1)C(=O)N[C@@H](CCCCN)C(=O)N[C@@H](CCCCN)C(=O)N[C@@H](Cc1ccc(O)cc1)C(=O)N[C@@H](CCCNC(=N)N)C(=O)N[C@H](C(=O)N[C@@H](Cc1c[nH]c2ccccc12)C(=O)N[C@@H](Cc1ccc(O)cc1)C(=O)N[C@@H](CCCNC(=N)N)C(=O)N[C@@H](CCCCN)C(=O)N[C@@H](C)C(=O)N[C@@H](Cc1c[nH]c2ccccc12)C(=O)N[C@@H](CCCCN)C(=O)N[C@H](C(=O)N[C@@H](CC(C)C)C(=O)NCC(=O)N[C@@H](CCCCN)C(=O)N[C@H](C(N)=O)C(C)C)C(C)C)[C@@H](C)O`, for which the growth was -15.1% (active) in experiment [1] (10 µM unless noted); 53.4% (inactive) in [2] (10 µM unless noted); 23% (inactive) in experiment [3]; 13.3% (inactive) in [4] (10 µM unless noted); -4.21% (active) in experiment [5] (10 µM unless noted); -21.2% (active) in [6] (10 µM unless noted). Moreover, the growth in [7] (10 µM unless noted) is 59.4% (inactive); in experiment [8] (10 µM unless noted), 38.7% (inactive); in [9] (10 µM unless noted), -57.9% (active); in experiment [10] (10 µM unless noted), 0.119% (active).

Consider `BrC1=C(Br)C(Br)(Br)C(Br)=C1Br`, for which the growth in experiment [1] (10 µM unless noted) was 93% (inactive); in [2] (10 µM unless noted) it was 91.7% (inactive); in experiment [3] it was 107% (inactive); in [4] (10 µM unless noted), 101% (inactive); in experiment [5] (10 µM unless noted), 102% (inactive); in experiment [6] (10 µM unless noted) it was 105% (inactive). Besides, the growth in experiment [7] (10 µM unless noted) was -15.2% (active); in experiment [8] (10 µM unless noted), 95.2% (inactive); in experiment [9] (10 µM unless noted), 82.4% (inactive); in experiment [10] (10 µM unless noted) it was 69.6% (inactive).
